Source: PubChem BioAssay (several laboratories)
TRPM1 prom inh – inhibitors of MITF-driven TRPM1 promoter in melanoma cells; SK-MEL-5 TRPM1 promoter luciferase, 24 h; inhibition, % at 12.5 µM; 330,000 tested, 0.83% active;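 active means mean inhibition across replicates of 60% or more, whatever share of single replicates reaches that level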
CF NFkB block – cystic fibrosis NF-kB activation inhibition; 360,000 tested, 0.86% active; KKLEB NF-kB-GFP reporter, PAF-induced, GFP fluorescence overnight; AID 588850; inhibition, % at 5 µM;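 active means at least 50% inhibition at 5 µM, scaled per plate between neutral and stimulator controls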;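 further: PAF is a Pseudomonas aeruginosa culture filtrate used as stimulus; plate controls were PAF-stimulated DMSO wells for no effect and unstimulated DMSO wells for full effect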
Peg3 promoter – Peg3 promoter activity inhibition. HeLa PEG-Prom luciferase reporter, luminescence, overnight. inhibition, % at 20 µM. 360,000 tested, 1.7% active. AID 588405;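 active means inhibition of at least 50% at 20 µM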
HIF-2a inh – inhibitors of HIF-2a. 786-0 RCC cells HIF-2a reporter, luciferase luminescence, overnight. inhibition, % at 18.8 µM. 360,000 tested, 0.72% active. AID 624352;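 active means inhibition of the luminescence signal of 40% or more relative to plate controls, in a single-dose primary screen at 18.75 µM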
KKLEB cytotox – counter-screen for CF NF-kB inhibitors: cytotoxicity; KKLEB CF airway cells viability, ATPlite luminescence, overnight; stronger effect = lower value; cells stimulated with P. aeruginosa culture filtrate; activity change (cytotoxicity), % at 5 µM; 360,000 tested, 0.36% active; AID 602141;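 active means corrected activity change at or below -50% at 5 µM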
B2AR ag – human beta-2 adrenergic receptor agonism by FAP; P07550; Am2.2-beta2AR cells, FAP receptor internalization, flow cytometry; response, % (test concentration not listed); 340,000 tested, 0.43% active; AID 504454;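 active means response above a set limit, near 3 SD of response in nonfluorescent compounds, cut at about 42% in these data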
Target sequence (P07550 whole entry, looked up): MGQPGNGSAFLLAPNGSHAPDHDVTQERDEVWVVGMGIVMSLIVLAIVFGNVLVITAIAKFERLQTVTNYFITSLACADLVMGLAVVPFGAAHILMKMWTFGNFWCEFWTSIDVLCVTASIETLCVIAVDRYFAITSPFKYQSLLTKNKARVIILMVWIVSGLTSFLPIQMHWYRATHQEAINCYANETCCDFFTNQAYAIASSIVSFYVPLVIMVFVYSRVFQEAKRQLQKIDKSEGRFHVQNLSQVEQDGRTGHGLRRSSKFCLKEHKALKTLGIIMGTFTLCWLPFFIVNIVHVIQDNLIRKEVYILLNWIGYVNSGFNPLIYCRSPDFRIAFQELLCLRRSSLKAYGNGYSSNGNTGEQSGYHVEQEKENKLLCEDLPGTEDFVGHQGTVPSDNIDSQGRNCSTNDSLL
Mdm2 MdmX conf – confirmation of inhibitors of human Mdm2/MdmX interaction, set 2; inhibition, % at 8 µM; SaOS-2 split-luciferase Mdm2/MdmX complementation, luminescence; AID 504601; 740 tested, 99% active; shares compounds with HIF-2a inh;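 active means mean inhibition of the luminescence signal across two replicates at or above 26 percent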
HIF-2a conf – HIF-2a inhibition, single concentration confirmation; AID 651580; 786-0 RCC cells, HIF-2a luciferase reporter luminescence, overnight; shares compounds with HIF-2a inh; 1,800 tested, 56% active; inhibition, % at 18.8 µM;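 active means mean inhibition across four replicates of at least 40 percent at the single tested concentration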
HIF-1a counter – HIF-1a inhibition counter-screen for HIF-2a hits. shares compounds with HIF-2a inh. MiaPaCa-2 HIF-1a luciferase reporter, desferoxamine, overnight. inhibition, % at 18.8 µM. 1,800 tested, 72% active. AID 651589;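 active means mean inhibition of the reporter signal across four replicates at the single tested dose of 50% or more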
* = called active by the depositor. In the library only some 2.8% were active in any assay of this set; here they are far more common.

For CCOC(=O)C(=Cc1c[nH]c2ccc(S(=O)(=O)N(C)C)cc12)C(=O)OCC the results were TRPM1 prom inh 8, CF NFkB block 42, Peg3 promoter 33, HIF-2a inh 56*, KKLEB cytotox 5, B2AR ag 19, HIF-2a conf 51* and HIF-1a counter 81*.
Screening Cn1c(=O)c2c(nc(CN3CCc4ccccc4C3)n2Cc2cccc(Cl)c2)n(C)c1=O returned CF NFkB block 40, Peg3 promoter 41, HIF-2a inh 43*, KKLEB cytotox -2, B2AR ag 24, HIF-2a conf 15 and HIF-1a counter 76*.
For CC(C)C[C@H](NC(=O)c1nc[nH]c1C(=O)NCCCCCNC(=O)OC(C)(C)C)C(=O)OCc1ccccc1 the results were TRPM1 prom inh 11, CF NFkB block -9, Peg3 promoter 12, HIF-2a inh 16, KKLEB cytotox -7 and B2AR ag 5.
Screening COC(=O)C1=C(C)N(c2cc(C)cc(C)c2)/C(=C/c2ccc(O)cc2)C1=O returned TRPM1 prom inh 1, CF NFkB block -5, Peg3 promoter 33, HIF-2a inh 44*, KKLEB cytotox 11, B2AR ag -9, HIF-2a conf 24 and HIF-1a counter 61*.
`Oc1cc(-c2ccncc2)cc2cccnc12` gave CF NFkB block 34, Peg3 promoter 20, HIF-2a inh 15, KKLEB cytotox -38, B2AR ag -4 and Mdm2 MdmX conf 101*.
For Cc1onc(-c2ccccc2Cl)c1-c1nc(-c2ccccn2)no1 the results were TRPM1 prom inh 4, CF NFkB block 20, Peg3 promoter 14, HIF-2a inh 2, KKLEB cytotox -4 and B2AR ag -22.
`O=c1c2ccccc2nc(/C=C/c2ccc([N+](=O)[O-])cc2)n1CCCO` gave TRPM1 prom inh 6, CF NFkB block -5, Peg3 promoter 12, HIF-2a inh 11, KKLEB cytotox 6 and B2AR ag -2.
`Cc1cc2nc(-c3ccccc3)c(Cc3ccccc3)n2c(C)c1Br` gave CF NFkB block 9, Peg3 promoter -22, HIF-2a inh -43 and KKLEB cytotox -8.
CC(=O)Nc1ncnc2c1c(-c1ccc(Cl)cc1)nn2C(C)(C)C was read as TRPM1 prom inh 5, CF NFkB block 38, Peg3 promoter 28, HIF-2a inh 48*, KKLEB cytotox -16, B2AR ag -2, HIF-2a conf 43* and HIF-1a counter 49.
Screening C=C1C(=O)OC2C1CCC(C)=C1C(=O)C3OC3(C)C12 (stereo not drawn) returned TRPM1 prom inh 105*, CF NFkB block 86*, Peg3 promoter 107*, HIF-2a inh 92*, KKLEB cytotox -85*, B2AR ag 28, HIF-2a conf 97* and HIF-1a counter 101*.
Screening O=C(Nc1cccc(C(=O)O)c1)Nc1ccccc1Cl returned TRPM1 prom inh 47, CF NFkB block 2, Peg3 promoter -9, HIF-2a inh 40*, KKLEB cytotox -6, B2AR ag 3, HIF-2a conf 32 and HIF-1a counter -65.
For COc1ccccc1CC(=O)N(Cc1ccccc1)c1ccc(C)cc1 the results were TRPM1 prom inh -24, CF NFkB block -14, Peg3 promoter -22, HIF-2a inh -4, KKLEB cytotox -10 and B2AR ag -3.
CCc1ccc(S(=O)(=O)Nc2ccc(-c3ccc4nncn4n3)cc2)s1 was read as TRPM1 prom inh 9, CF NFkB block 30, Peg3 promoter 27, HIF-2a inh 42*, KKLEB cytotox -4, B2AR ag 7, HIF-2a conf 0 and HIF-1a counter -40.
For COc1cccc(C(NC(C)=O)c2nc(-c3ccccc3C)cs2)c1 (stereo not drawn) the results were CF NFkB block 15, Peg3 promoter 3, HIF-2a inh -13 and KKLEB cytotox -4.
COc1ccc(-c2nc3ccccc3n2Cc2ccc(C)cc2)cc1 was read as TRPM1 prom inh -14, CF NFkB block 0, Peg3 promoter -37, HIF-2a inh -106, KKLEB cytotox -2 and B2AR ag 0.
Screening Cc1ccc(CCNC(=O)c2cc(-c3ccncc3)nc3ccc(S(=O)(=O)N4CCOCC4)cc23)cc1 returned TRPM1 prom inh 4, CF NFkB block 10, Peg3 promoter 4, HIF-2a inh 10, KKLEB cytotox 9 and B2AR ag 17.
Screening COc1ccc(NC(=O)c2ccc3nc(C)c(N(C)C(=O)CCc4ccccc4)n3c2)cc1OC returned CF NFkB block 9, Peg3 promoter 7, HIF-2a inh 2 and KKLEB cytotox -14.
For O=C(C#Cc1ccccc1)c1ccco1 the results were TRPM1 prom inh 99*, CF NFkB block 99*, Peg3 promoter 105*, HIF-2a inh 40*, KKLEB cytotox -64*, B2AR ag 82*, Mdm2 MdmX conf 103*, HIF-2a conf 90* and HIF-1a counter 103*.
Cc1ccccc1OCC(=O)Nc1cc(S(=O)(=O)N2CCOCC2)ccc1N1CCCC1 was read as TRPM1 prom inh -1, CF NFkB block 6, Peg3 promoter 4, HIF-2a inh 2, KKLEB cytotox -6 and B2AR ag 11.
`CC1(C(=O)NS(=O)(=O)c2cccc(Cl)c2)CCN1C(=O)c1ccccc1` (stereo not drawn) gave CF NFkB block -2, Peg3 promoter 5, HIF-2a inh -3 and KKLEB cytotox 4.
COc1ccc(C(=O)CC(=O)c2ccc(C(C)(C)C)cc2)cc1 was read as TRPM1 prom inh -13, CF NFkB block 2, Peg3 promoter -38, HIF-2a inh -26, KKLEB cytotox -16 and B2AR ag 3.
